Screening results as filed in PubChem.
IL-2 act – activates IL-2 in a cell-based reporter assay | IL-2 activation reporter assay, cell-based qHTS; stimulated with anti-CD3/CD4/CD28 beads; in transgenic mouse T cells | activation, % (series mostly up to about 46 µM) | actives 0.065% (n = 360,000) | AID 652025; in the data active = activation above about 50%; inconclusive = mostly about 30% to 49%; also: 0% is about no effect
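Screening format: compound pinned onto unstimulated transgenic mouse T cells, 60 min incubation, then anti-CD3/anti-CD4/anti-CD28 bead stimulation for 18 hours at 37 degrees C, followed by EGFP and DsRed detection.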
NPSR antag – antagonists of human neuropeptide S receptor cAMP signaling. Q6W5P4. CHO-NPSR cells, cAMP TR-FRET, antagonist mode. Potency, µM (titrated, usually from 38.3 µM), for inactives: top-dose activity change, negative = inhibition, hits mostly inhibitors. actives 1% (n = 220,000); also: potency is read from the fitted curve at half-maximal effect; % is scaled to controls: 0 for no effect and ±100 for the full control effect; nearly all actives have a fitted effect of over 50% in size
Target sequence (Q6W5P4 whole entry, looked up): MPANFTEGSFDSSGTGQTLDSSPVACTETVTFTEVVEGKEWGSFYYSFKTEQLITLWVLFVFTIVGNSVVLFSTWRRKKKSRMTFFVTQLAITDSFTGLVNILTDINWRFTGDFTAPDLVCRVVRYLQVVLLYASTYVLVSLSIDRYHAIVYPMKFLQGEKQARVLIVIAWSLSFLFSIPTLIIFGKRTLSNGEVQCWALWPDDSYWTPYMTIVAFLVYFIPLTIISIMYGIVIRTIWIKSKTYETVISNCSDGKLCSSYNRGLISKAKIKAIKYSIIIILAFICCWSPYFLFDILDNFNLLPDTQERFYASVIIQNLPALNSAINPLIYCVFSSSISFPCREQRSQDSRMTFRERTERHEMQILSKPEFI
ClpP mod – qHTS Assay for Activators of ClpP. ATP-dependent Clp protease proteolytic subunit (Bacillus subtilis (strain 168)), P80244. purified B. subtilis ClpP, FRET peptide cleavage, 20 min. Potency, µM (series often up to 57.5 µM), inactives show top-dose activity change, negative = active. actives 1.9% (n = 340,000). AID 651965, 2013; active = well fitted falling curve with a large enough effect; inconclusive = small, poorly fitted or top-dose-only effect; inactive = no such curve, though single readings can be large or run the other way; also: potency is read from the fitted curve at half-maximal effect; the source files actives as falling curves though it sought activators and does not explain the sign; nearly all actives have a fitted effect of over 65% in size
Target sequence (P80244 whole entry, looked up): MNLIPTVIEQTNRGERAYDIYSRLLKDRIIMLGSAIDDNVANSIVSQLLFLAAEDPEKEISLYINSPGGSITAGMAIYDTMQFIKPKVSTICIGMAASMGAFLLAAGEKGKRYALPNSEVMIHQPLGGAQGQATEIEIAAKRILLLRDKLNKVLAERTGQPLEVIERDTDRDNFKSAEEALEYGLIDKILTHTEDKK
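Purified B. subtilis ClpP, 10 microg/mL final in Tris/HCl pH8 with KCl, BSA, glycerol and Tween-20, cleaved an Abz/nitrotyrosine-quenched decapeptide. Fluorescence (ex 320, em 430) was read at 0 and 20 min at room temperature. Delta was normalized to 5.8 microM ADEP and DMSO/no-enzyme controls.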
PKM2 act – increases activity of human pyruvate kinase M2 | P14618 | purified PKM2, Kinase-Glo ATP luminescence, activation; response scale: 0% is enzyme alone, no compound | Potency, µM (doses to about 57.5 µM), for inactives: at the top dose activation, actives largely listed as activators | actives 0.34% (n = 260,000) | AID 1631; also: potency is read from the fitted curve at half-maximal effect; % is scaled to controls: 0 for no effect and ±100 for the full control effect; nearly all actives have a fitted effect of over 55% in size
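ATP formation by purified human PK-M2, quantified via coupled luciferase luminescence after 1 h at room temperature with 0.1 mM ADP and 0.5 mM PEP final.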
* = called active by the depositor; ? = inconclusive; / = no result given; ! = not confirmed by another sample; [ ] = dose if it differs, or a comment. Shown are actives, neighbours in structure and some others; about 2% of the full set was active somewhere. Unless noted, calls follow the shape of the dose curve; as a rule, active = well fitted curve in the direction sought with a large enough effect; inconclusive = small, poorly fitted or top-dose-only effect, or another doubt; inactive = no such curve, though single readings can be large; an effect the other way counts as inactive or inconclusive.

SMILES	IL-2 act	NPSR antag	ClpP mod	PKM2 act
O=C(O)c1cccc(O)c1O	0.4	/	-16.8%	/
O=C(Cn1c2ccccc2c(=O)c2ccccc21)Nc1ccccc1F	0.6	-9.8%[46.1 µM]	12.6µM*	22.8%
OCCC1CN(Cc2cnc(-c3ccc(Cl)cc3)nc2)CCN1C1CCCCC1 (stereo unspecified)	0.0	3.0%	2.8%	-8.1%
COc1ccc(-c2c3c(=O)n(C)c(=O)n(C)c3cn2-c2ccccc2O)cc1	-0.2	-37.9%	0.6%	0.2%
CCc1ccc(N2CC(C(=O)N3CCN(c4ccccn4)CC3)CC2=O)cc1 (stereo unspecified)	-4.9	/	28.2µM*	/
COc1ccc(CCNC(=O)c2c([S-])n(-c3ccc(C)cc3)c3cccc[n+]23)cc1	0.1	-41.8%	11.0%	1.2%
N#Cc1nc(COc2ccc(Cl)cc2Cl)oc1N1CCOCC1	3.0	-15.7%[46.1 µM]	1.0%	-1.6%
CCn1c(SCC(=O)NCCCN2CCCC2=O)nnc1-c1cccc(C)c1	-2.5	/	-2.3%	/
N#Cc1nc(-c2ccc(Cl)cc2)oc1NCc1ccco1	0.1	-1.0%[46.1 µM]	11.2µM*	-8.9%
Cc1ccc(C(=O)Cn2nnc3ccccc32)cc1[N+](=O)[O-]	2.1	37.4%	-1.3%	2.1%
CCOC(=O)C1=C(CC)Nc2ccccc2N=C1NC(=O)c1ccc(OC)c(S(=O)(=O)N2CCCCC2C)c1 (stereo unspecified)	-0.2	-42.9%	-2.3%	0.8%
CN(C)c1ncnc2c1C(c1ccccc1)C(C)(C)O2 (stereo unspecified)	-5.3	/	31.6µM*	/
N#Cc1c(Nc2ccccc2)sc(C(=O)c2ccccc2)c1N	-0.7	-24.4%[46.1 µM]	-2.3%	7.9%
COC(=O)c1c(C)oc(C)c1S(=O)(=O)N1CCCCC1	0.4	-23.2%	17.8µM*	-0.1%
CCOc1ccc(NC2CCCCC2NS(=O)(=O)c2ccccc2)cc1 (stereo unspecified)	-3.3	/	-0.3%	/
COC(=O)c1ccc2nc(Nc3nc4ccc(F)cc4s3)sc2c1	-0.4	13.0%	17.8µM*	-2.2%
CCCOc1ccc(-c2nc(OC)c3ccccc3n2)cc1	-2.3	-15.4%[46.1 µM]	31.6µM*	-1.2%
CCOc1ccc2nc(NC3=NC(c4ccc(OC)cc4)CC(=O)N3)nc(C)c2c1 (stereo unspecified)	-2.1	-16.4%[46.1 µM]	31.6µM*	-13.9%
CC(CC(=O)Nc1cccc(Cl)c1)c1ccccc1 (stereo unspecified)	0.6	-2.5%	14.1µM*	-0.8%
O=C(Nc1ccc(-c2nc3ccccc3[nH]2)cc1)c1ccccc1NS(=O)(=O)c1ccc(F)cc1	0.3	-20.2%	35.5µM*	7.2%
Cc1c(S(=O)(=O)N(C)C2CCCCC2)c(=O)n(C)c(=O)n1C	2.8	/	12.6µM*	/
COc1ccc2oc(C(=O)OCC(=O)Nc3cc(S(=O)(=O)N4CCOCC4)ccc3OC)c(C)c2c1	0.7	/	10µM*	/
Cc1cccc(CNC(=O)CCCn2nc(C)c3c(C)n(-c4ccccc4)nc3c2=O)c1	0.5	/	-4.8%	/
CCC(=O)Nc1ccc(C(=O)N/N=C/c2cccnc2)cc1	2.9	-9.5%[46.1 µM]	0.7%	0.8%
O=C(COC(=O)C1(c2ccc(F)cc2)CCCC1)NCc1ccc2c(c1)OCO2	3.1	-9.2%[46.1 µM]	-1.1%	1.7%
SMILES	IL-2 act	NPSR antag	ClpP mod	PKM2 act
Cc1ccccc1OCc1nc(-c2ccc(NC(=O)c3ccco3)cc2)no1	9.9	-14.2%[46.1 µM]	28.2µM*	-2.4%
COC(=O)c1cc2c(ccn2-c2ccc(F)cc2)n1Cc1cccc(OC)c1	0.2	-29.7%	28.2µM*	6.5%
COc1cc(/C=C/C(=O)Nc2nc3ccc(S(=O)(=O)N(C)C)cc3s2)cc(OC)c1OC	0.1	-4.6%	7.94µM*	-1.3%
COc1ccc2nc3oc(C(=O)N4CCC(C(N)=O)CC4)cc3cc2c1	0.8	-9.3%[46.1 µM]	28.2µM*	-12.5%
COCCNc1nc2ccccc2nc1NS(=O)(=O)c1ccc(C)cc1C	2.0	-2.2%[46.1 µM]	28.2µM*	3.3%
COc1cccc(CN(C(=O)c2ccco2)C2CCS(=O)(=O)C2)c1 (stereo unspecified)	-2.0	/	-3.0%	/
O=C(CSCc1ccc(Cl)c(Cl)c1)Nc1c[nH]c(=O)[nH]c1=O	2.3	10.4%	12.6µM*	-3.9%
CC(C)(C)c1ccc(C(=O)Nc2ccc(F)cc2)s1	-0.6	-22.5%	/	-1.8%
S=c1[nH]nc(-c2ccc(Cl)cc2)n1/N=C/c1cccs1	-2.0	-17.9%	/	0.3%
CCOC(=O)c1sc2nc(N3CCOCC3)c3c(c2c1N)CCC3	-4.2	-14.4%[46.1 µM]	97.1%	0.6%
OCCCc1nc2n(n1)C(c1ccccc1Cl)C=C(c1cccs1)N2 (stereo unspecified)	3.3	5.5%[46.1 µM]	22.4µM*	-1.6%
CC(=O)Oc1c(C(=O)c2nnc(C)o2)c(=O)n(C)c2ccccc12	-0.8	-5.8%	?	-3.6%
Cc1ccccc1OCc1nc(-c2ccc(NC(=O)c3ccc4c(c3)OCO4)cc2)no1	-1.6	10µM*	-26.2%	-5.2%
CCOc1ccc(Nc2nc3c(C)cccc3cc2C#N)cc1	57.5*	/	0.1%	-0.2%
Cc1ccc(-c2ccc(/C=C3\C(=O)ON=C3c3ccccc3)o2)c([N+](=O)[O-])c1	-1.9	7.94µM*	0.9%	28.2µM*
CCC1CCc2sc(C(=O)N(C)CC(=O)Nc3ccc(OC)cc3)cc2C1 (stereo unspecified)	-0.6	/	-1.3%	/
CCOc1ccc(CN2CCNC(=O)C2CC(=O)NCCN2CCOC2=O)cc1 (stereo unspecified)	-0.4	/	28.2µM*	-1.1%
Cc1ccc(-n2ncc3c2CC(C)(C)CC3NC(=O)c2ccccn2)cc1 (stereo unspecified)	-4.5	/	-5.2%	1.3%[0.46 µM]
COc1cc(OC)c(C2C3=C(CCCC3=O)Nc3nc4ccccc4n32)cc1OC (stereo unspecified)	-0.1	-8.4%[46.1 µM]	25.1µM*	-5.1%
O=C(CN1CCCCC1)Nc1c2c(nc3ccccc13)N(c1ccccc1)CC2	-1.3	7.94µM*	/	-6.5%
COc1cc(/C=C2/SC(=S)N(CC(=O)Nc3cccnc3)C2=O)cc(OC)c1OC	123.5*	3.2%	2.6%	-0.5%
Cc1cc(C)nc(NC(N)=NCCc2c[nH]c3ccccc23)n1	-1.3	29.3%	/	13.5%
O=C(NCc1cccc2ccccc12)[C@H]1C[C@@H]1[C@H](NP(=O)(c1ccccc1)c1ccccc1)c1ccccc1	/	/	/	-2.0%
Cn1c(C(=O)NCc2cccs2)cc2oc3ccccc3c21	-1.1	9.4%[46.1 µM]	31.6µM*	1.8%
COc1cc2ccccc2nn1	-4.1	10.0%	/	3.2%
COc1ccc(S(=O)(=O)N2CCN(C(=O)c3ccccn3)CC2)cc1	-0.6	/	/	/
Cc1cccc(N2CCN(c3nc4ccccc4c(=O)n3-c3ccc(Cl)cc3)CC2)c1C	/	/	17.8µM*	/
CCOC(=O)CSc1nc2sc(C)c(C)c2c(=O)[nH]1	1.1	18.5%[46.1 µM]	1.4%	-0.6%
